From ChEMBL document CHEMBL2218924, “A broad activity screen in support of a chemogenomic map for kinase signalling research and drug discovery” (Biochem J, 2013)

How the values were obtained:
[1] = target: T1, Serine/threonine-protein kinase TBK1 (Homo sapiens) (UniProt Q9UHD2); conditions: at 1 µM
T1 sequence (whole entry): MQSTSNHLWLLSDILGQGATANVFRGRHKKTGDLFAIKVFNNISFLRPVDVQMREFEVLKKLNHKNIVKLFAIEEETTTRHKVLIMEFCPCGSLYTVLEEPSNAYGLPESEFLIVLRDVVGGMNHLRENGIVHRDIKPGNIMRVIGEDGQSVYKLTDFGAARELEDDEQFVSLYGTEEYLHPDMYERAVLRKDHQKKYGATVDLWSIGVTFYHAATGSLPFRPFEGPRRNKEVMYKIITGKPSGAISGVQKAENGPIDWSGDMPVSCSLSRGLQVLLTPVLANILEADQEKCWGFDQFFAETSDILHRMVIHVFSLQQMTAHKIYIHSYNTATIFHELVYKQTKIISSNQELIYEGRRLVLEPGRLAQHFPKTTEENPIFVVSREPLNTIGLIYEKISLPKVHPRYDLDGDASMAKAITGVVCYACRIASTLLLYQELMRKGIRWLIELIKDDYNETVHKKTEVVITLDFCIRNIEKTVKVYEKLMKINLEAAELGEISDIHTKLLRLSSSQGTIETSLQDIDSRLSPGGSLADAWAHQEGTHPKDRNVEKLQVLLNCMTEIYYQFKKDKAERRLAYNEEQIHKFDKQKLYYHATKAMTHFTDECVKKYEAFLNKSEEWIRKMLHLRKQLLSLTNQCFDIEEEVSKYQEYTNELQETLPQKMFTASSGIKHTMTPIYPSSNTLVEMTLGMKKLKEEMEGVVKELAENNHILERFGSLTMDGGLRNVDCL

[2] = target: T1, Serine/threonine-protein kinase TBK1 (Homo sapiens); conditions: at 10 µM
[3] = target: T2, TGF-beta receptor type-1 (Homo sapiens) (UniProt P36897); conditions: at 1 µM
T2 sequence (whole entry): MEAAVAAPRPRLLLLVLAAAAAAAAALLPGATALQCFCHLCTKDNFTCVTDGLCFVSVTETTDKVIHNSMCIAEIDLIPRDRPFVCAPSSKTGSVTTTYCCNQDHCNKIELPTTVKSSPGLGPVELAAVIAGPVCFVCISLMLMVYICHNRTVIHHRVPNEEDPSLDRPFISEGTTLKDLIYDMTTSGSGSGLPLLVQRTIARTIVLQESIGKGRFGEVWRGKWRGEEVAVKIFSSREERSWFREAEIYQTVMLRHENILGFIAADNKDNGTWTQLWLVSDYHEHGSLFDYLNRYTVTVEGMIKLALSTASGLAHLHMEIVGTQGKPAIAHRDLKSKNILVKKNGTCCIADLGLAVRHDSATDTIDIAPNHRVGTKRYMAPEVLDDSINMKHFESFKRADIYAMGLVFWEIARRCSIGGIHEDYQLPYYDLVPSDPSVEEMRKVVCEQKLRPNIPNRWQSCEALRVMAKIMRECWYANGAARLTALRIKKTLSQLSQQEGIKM

[4] = target: T2, TGF-beta receptor type-1 (Homo sapiens); conditions: at 10 µM
[5] = target: Insulin-like growth factor 1 receptor (Homo sapiens) (UniProt P08069); conditions: at 1 µM
Insulin-like growth factor 1 receptor (Homo sapiens), sequence (P08069 31-736 limits assumed): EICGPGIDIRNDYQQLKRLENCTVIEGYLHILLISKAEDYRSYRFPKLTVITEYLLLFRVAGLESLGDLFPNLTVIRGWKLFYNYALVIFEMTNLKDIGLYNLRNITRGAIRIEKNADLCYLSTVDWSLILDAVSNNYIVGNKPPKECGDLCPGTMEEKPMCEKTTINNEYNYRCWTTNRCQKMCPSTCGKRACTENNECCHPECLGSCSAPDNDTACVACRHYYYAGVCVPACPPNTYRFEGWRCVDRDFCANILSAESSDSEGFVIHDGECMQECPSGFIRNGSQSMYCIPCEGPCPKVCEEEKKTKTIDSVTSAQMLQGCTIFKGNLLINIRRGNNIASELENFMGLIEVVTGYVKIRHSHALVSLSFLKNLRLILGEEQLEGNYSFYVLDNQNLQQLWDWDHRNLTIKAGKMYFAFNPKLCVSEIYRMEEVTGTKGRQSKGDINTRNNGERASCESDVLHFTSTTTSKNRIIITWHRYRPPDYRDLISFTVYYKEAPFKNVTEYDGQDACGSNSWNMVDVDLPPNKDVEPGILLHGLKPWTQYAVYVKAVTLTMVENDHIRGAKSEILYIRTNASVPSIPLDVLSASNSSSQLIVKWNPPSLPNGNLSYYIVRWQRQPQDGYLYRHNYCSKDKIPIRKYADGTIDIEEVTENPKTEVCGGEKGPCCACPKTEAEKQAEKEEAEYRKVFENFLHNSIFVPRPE
Insulin-like growth factor 1 receptor (Homo sapiens), sequence (P08069 741-1367 limits assumed): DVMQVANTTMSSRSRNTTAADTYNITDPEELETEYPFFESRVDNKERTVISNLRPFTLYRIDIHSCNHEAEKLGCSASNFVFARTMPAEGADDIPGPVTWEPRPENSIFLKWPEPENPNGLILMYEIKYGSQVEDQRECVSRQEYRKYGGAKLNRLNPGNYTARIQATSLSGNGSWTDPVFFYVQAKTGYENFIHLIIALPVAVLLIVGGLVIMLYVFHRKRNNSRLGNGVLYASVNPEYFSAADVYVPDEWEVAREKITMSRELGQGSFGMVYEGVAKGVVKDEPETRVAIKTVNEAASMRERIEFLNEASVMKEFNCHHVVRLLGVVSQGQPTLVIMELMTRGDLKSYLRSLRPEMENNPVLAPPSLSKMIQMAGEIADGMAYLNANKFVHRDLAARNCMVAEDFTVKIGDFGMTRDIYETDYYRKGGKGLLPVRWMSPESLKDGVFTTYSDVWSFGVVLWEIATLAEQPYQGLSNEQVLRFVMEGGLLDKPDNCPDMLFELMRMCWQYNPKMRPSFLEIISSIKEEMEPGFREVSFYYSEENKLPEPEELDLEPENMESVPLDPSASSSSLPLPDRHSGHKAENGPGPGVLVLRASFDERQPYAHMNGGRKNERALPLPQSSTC

[6] = target: Insulin-like growth factor 1 receptor (Homo sapiens) (UniProt P08069); conditions: at 10 µM
[7] = target: T3, Inhibitor of nuclear factor kappa-B kinase subunit alpha (Homo sapiens) (UniProt O15111); conditions: at 1 µM
T3 sequence (whole entry): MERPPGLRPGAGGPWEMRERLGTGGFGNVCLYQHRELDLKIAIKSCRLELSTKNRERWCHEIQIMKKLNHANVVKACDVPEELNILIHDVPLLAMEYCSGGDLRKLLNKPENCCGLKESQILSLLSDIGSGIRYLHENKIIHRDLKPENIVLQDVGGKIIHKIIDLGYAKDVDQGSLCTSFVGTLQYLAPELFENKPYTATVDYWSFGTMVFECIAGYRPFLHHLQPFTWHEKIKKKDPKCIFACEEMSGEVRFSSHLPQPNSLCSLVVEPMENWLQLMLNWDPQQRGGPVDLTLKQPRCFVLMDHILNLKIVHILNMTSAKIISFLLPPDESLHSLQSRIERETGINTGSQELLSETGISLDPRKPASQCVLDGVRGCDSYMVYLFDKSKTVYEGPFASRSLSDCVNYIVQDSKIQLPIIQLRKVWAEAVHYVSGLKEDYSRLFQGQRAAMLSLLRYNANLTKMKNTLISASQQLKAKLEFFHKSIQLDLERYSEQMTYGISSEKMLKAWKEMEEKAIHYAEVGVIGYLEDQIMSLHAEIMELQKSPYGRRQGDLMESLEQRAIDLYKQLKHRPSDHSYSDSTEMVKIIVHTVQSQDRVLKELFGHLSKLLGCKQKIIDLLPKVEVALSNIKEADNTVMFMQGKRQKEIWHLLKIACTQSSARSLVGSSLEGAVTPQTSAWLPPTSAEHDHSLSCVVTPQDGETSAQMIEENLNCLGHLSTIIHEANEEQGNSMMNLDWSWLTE

[8] = target: T3, Inhibitor of nuclear factor kappa-B kinase subunit alpha (Homo sapiens); conditions: at 10 µM
[9] = target: T4, Inhibitor of nuclear factor kappa-B kinase subunit beta (Homo sapiens) (UniProt O14920); conditions: at 10 µM
T4 sequence (whole entry): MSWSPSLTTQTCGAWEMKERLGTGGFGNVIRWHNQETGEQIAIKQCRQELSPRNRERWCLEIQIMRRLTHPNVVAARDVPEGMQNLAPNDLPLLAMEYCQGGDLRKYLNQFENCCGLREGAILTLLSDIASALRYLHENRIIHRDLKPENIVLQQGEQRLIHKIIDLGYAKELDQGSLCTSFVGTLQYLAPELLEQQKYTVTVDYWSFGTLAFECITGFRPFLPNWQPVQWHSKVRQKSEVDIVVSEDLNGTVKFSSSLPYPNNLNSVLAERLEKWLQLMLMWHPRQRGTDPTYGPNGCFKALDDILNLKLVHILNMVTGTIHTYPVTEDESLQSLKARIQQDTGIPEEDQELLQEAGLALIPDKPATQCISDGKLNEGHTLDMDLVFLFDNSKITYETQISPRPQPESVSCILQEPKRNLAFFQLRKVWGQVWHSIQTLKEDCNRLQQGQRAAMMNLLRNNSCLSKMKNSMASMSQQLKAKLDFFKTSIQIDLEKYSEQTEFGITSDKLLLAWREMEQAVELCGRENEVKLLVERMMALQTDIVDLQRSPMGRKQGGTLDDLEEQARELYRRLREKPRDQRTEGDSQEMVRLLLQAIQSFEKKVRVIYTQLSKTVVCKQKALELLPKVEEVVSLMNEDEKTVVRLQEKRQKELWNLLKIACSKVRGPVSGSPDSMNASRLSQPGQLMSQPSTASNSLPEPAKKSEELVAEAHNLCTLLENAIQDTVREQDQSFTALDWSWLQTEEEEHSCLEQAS

Nc1cccc(-c2cc3c(Oc4cccc(O)c4)ncnc3[nH]2)c1
residual activity [1]: 70%
residual activity [2]: 19%
residual activity [3]: 101%
residual activity [4]: 56%
residual activity [5]: 105%
residual activity [6]: 85%
residual activity [7]: 88%
residual activity [8]: 78%
residual activity [9]: 91%
